The whole screen tested about 290,000 compounds, of which about 890 (0.31%) were called active. No stated cut-off is given here; in the data, active means inhibition mostly above about 52% (no sharp cut-off); inactive means mostly below about 76%. What follows is part of a selection rich in actives, with near analogues and random picks from the rest.
Experiment: cell-free HIV fusion peptide-binding blockers – biochemical, uHTS, fluorescence dequenching, primary screen (AID 1986)
Details: 30 min, stronger effect = higher value
[1] = measured here: repeat confirmation average inhibition, at 18.6 µM

## CC(=O)NS(=O)(=O)c1ccc(N=c2ssc3c2-c2cc(C)c(C)cc2NC3(C)C)cc1
At 20 µM
  inhibition: 51.7% (inactive)
[1]
  inhibition: 11.3%

## CC(=O)NS(=O)(=O)c1ccc(N=c2ssc3c2-c2ccc(C)cc2NC3(C)C)cc1
At 20 µM
  inhibition: 52.5% (active)

## Cc1ccc(Cc2c(C)[nH]c(=S)[nH]c2=O)cc1
At 20 µM
  inhibition: 0.1% (inactive)

## N/C(=N\NC(=O)c1cccs1)c1cc2ccccc2oc1=O
At 20 µM
  inhibition: 1.8% (inactive)

## O=C(OCc1c(Cl)cccc1Cl)c1cccnc1
At 20 µM
  inhibition: -1.3% (inactive)

## Cc1snc(SCc2cccc(Cl)c2)c1C#N
At 20 µM
  inhibition: -1.1% (inactive)

## CCN(CC)c1ccc2cc(C(N)=O)c(=N)oc2c1
At 20 µM
  inhibition: 136% (inactive)

## Cc1nc(SCC(=O)N2c3ccccc3Sc3ccccc32)n[nH]1
At 20 µM
  inhibition: -1.2% (inactive)

## NC(=O)c1cc2ccccc2o/c1=N\NC(=O)c1ccncc1
At 20 µM
  inhibition: -1.9% (inactive)

## CCN(CC)c1ccc2cc(/C(N)=N/NC(=O)c3cccs3)c(=O)oc2c1
At 20 µM
  inhibition: 99.5% (active)
[1]
  inhibition: 53.8%

## O=C(NCc1cccs1)C1CC(=O)N(c2ccccc2)C1 (stereo unspecified)
At 20 µM
  inhibition: -2.2% (inactive)

## CCCN(CCC)Cc1cc2ccccc2c2c1COC2
At 20 µM
  inhibition: 1.9% (inactive)

## CCN(CC)c1ccc2cc(C(N)=O)/c(=N\NC(=O)c3ccncc3)oc2c1
At 20 µM
  inhibition: 97.7% (active)
[1]
  inhibition: 54.3%

## CCOc1ccc(CC(=O)Nc2cc(=O)n(C)c(=O)n2C)cc1
At 20 µM
  inhibition: 1.4% (inactive)

## CC(=O)NS(=O)(=O)c1ccc(N=c2ssc3c2-c2cc(C)ccc2NC3(C)C)cc1
At 20 µM
  inhibition: 46.9% (inactive)

## N#Cc1c(Cl)nc(SCc2ccccc2)nc1-c1ccccc1
At 20 µM
  inhibition: -2.7% (inactive)

## CC1CCC2(CC1)NC(=O)N(Cc1cc(=O)n3ccsc3n1)C2=O (stereo unspecified)
At 20 µM
  inhibition: -0.3% (inactive)

## CC(C)NC(=O)CSc1nnc(-c2ccc(S(=O)(=O)N3CCCC3)cc2)n1CC1CCCO1 (stereo unspecified)
At 20 µM
  inhibition: -1.1% (inactive)

## CCn1cnc2scc(-c3ccc(OC)cc3)c2c1=O
At 20 µM
  inhibition: 2% (inactive)

## CCCCC1=CC2=CC(=O)C(C)(OC(=O)C3CCCC3)C(=O)C2=CO1 (stereo unspecified)
At 20 µM
  inhibition: 68.3% (active)

## COC(=O)CCCC1=CC2=CC(=O)C(C)(OC(=O)C3CCCC3)C(=O)C2=CO1 (stereo unspecified)
At 20 µM
  inhibition: 52.5% (inactive)
[1]
  inhibition: 24.7%

## O=C(CSc1nc(O)cc(=O)[nH]1)N1c2ccccc2Sc2ccccc21
At 20 µM
  inhibition: 2.6% (inactive)

## COC(=O)CCc1nc2cc(Cl)ccc2n(Cc2ccccc2)c1=O
At 20 µM
  inhibition: 0% (inactive)

## COc1cccc(C=N[C@@H](CO)[C@@H](O)c2ccc([N+](=O)[O-])cc2)c1O
At 20 µM
  inhibition: -1% (inactive)

## COC(=O)/C(N=Nc1c(C)n(C)n(-c2ccccc2)c1=O)=C(\C)O
At 20 µM
  inhibition: 2.8% (inactive)

## N/C(=N\NC(=O)c1cccs1)c1cc2cc(Cl)ccc2oc1=O
At 20 µM
  inhibition: 2.7% (inactive)

## CCCCC1=CC2=CC(=O)C(C)(OC(=O)CCc3ccccc3)C(=O)C2=CO1 (stereo unspecified)
At 20 µM
  inhibition: 41.7% (inactive)
